{"source": "PubChem BioAssay AID800", "about": "(PCMD, 2007)", "note": "Screen size: about 220,000 compounds; about 650 (0.3%) were called active. The sample holds actives, similar compounds and a random draw of the others, so the mix is not that of the screen. Rule as the data show it: active = inhibition above about 40%; inactive = the rest.", "data": [{"molecular_target": "Coagulation factor XII (Homo sapiens) (UniProt P00748)", "sequence (P00748 20-372 limits assumed)": "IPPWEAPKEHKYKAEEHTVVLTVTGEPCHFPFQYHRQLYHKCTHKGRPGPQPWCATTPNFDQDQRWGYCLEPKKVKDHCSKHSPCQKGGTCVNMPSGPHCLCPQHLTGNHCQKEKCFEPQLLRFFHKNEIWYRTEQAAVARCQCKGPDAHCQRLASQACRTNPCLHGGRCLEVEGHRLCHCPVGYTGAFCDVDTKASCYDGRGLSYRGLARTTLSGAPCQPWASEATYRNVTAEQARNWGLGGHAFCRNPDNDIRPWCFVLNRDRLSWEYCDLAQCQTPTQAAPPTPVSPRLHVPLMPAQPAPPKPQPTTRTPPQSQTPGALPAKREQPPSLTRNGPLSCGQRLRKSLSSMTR", "sequence (P00748 373-615 limits assumed)": "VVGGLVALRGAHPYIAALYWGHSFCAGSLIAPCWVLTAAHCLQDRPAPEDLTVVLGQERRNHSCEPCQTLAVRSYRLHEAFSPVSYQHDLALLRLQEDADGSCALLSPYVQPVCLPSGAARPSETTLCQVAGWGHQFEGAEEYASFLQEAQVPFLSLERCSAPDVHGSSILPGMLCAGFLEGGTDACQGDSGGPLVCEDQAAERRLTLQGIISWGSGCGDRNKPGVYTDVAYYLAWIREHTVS", "experiment": "human FXIIa protease inhibitors, primary screen, biochemical, 1536-well (AID 800);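 also: 0% = enzyme with no compound and 100% = blank without enzyme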", "settings": "purified FXIIa, Boc-QGR-AMC fluorogenic substrate, 2 h; at 5 µM; stronger effect = higher value", "values": [{"smiles": "O=C(N/N=C/c1cccc2cccnc12)[C@H]1C[C@@H]1c1ccccc1", "inhibition": "8.29% (inactive)"}, {"smiles": "Cc1[nH]n(C)c(=O)c1C(=O)c1c(-c2c(Cl)cccc2Cl)noc1C", "inhibition": "2.28% (inactive)"}, {"smiles": "O=C(Cn1cnc2cc([N+](=O)[O-])ccc2c1=O)NC(=O)NCc1ccccc1", "inhibition": "1.31% (inactive)"}, {"smiles": "CC(C)=CCC/C(C)=C/C(=O)O", "inhibition": "4.62% (inactive)"}, {"smiles": "Cc1ccc(S(=O)(=O)N2CCN(C(=O)COC(=O)c3c(C)noc3C)CC2)c(C)c1", "inhibition": "7.88% (inactive)"}, {"smiles": "CC(C)(C)C(=O)NNC(=O)c1ccc(Oc2cc(Cl)cc(Cl)c2)o1", "inhibition": "8.39% (inactive)"}, {"smiles": "COc1ccc(CCNC(=O)Cn2c(=O)n(CC3CCCO3)c(=O)c3ccccc32)cc1OC", "note": "(stereo unspecified)", "inhibition": "-8.44% (inactive)"}, {"smiles": "CCN(CC(=O)Nc1ccc(S(=O)(=O)N2CCCC2)cc1)CC(=O)Nc1cccc(OC)c1", "inhibition": "3.63% (inactive)"}, {"smiles": "COc1cc(OC)c2ccc(=O)oc2c1C(CCN1CCN(c2ccccc2)CC1)c1ccc2c(c1)OCO2", "note": "(stereo unspecified)", "inhibition": "7.95% (inactive)"}, {"smiles": "Cc1cnc(NC(=O)c2ccccn2)s1", "inhibition": "7.08% (inactive)"}, {"smiles": "Oc1[nH]c2ccc(Br)cc2c1N=Nc1nn[nH]n1", "inhibition": "12.3% (inactive)"}, {"smiles": "CN(C)/C=C/c1c(C#N)c(=O)ncn1Cc1ccccc1", "inhibition": "53% (active)"}, {"smiles": "C=CCC1(C#N)C(=S)NC(C)=C(C(=O)OCC)C1c1ccccc1", "note": "(stereo unspecified)", "inhibition": "6.96% (inactive)"}, {"smiles": "O=C(O)C1=C[C@H](c2cccs2)C[C@H](OCCCCO)O1", "inhibition": "7.11% (inactive)"}, {"smiles": "O=C(Nc1ccc(N2CCN(C(=O)c3ccccc3)CC2)c(Cl)c1)c1ncn[nH]1", "inhibition": "7.54% (inactive)"}, {"smiles": "CC(C)=CCc1c(O)c(CC=C(C)C)c2occ(-c3ccc(O)cc3)c(=O)c2c1O", "inhibition": "7.17% (inactive)"}, {"smiles": "NC(=O)C1=C[C@@H](c2csc3ccccc23)C[C@@H](OCc2ccc(CO)cc2)O1", "inhibition": "5.57% (inactive)"}, {"smiles": "O=[N+]([O-])c1cc([N+](=O)[O-])c2cccnc2c1O", "inhibition": "3.18% (inactive)"}, {"smiles": "CC1(C)CC(=O)C=C(Nc2ccccc2)C1", "inhibition": "6.92% (inactive)"}, {"smiles": "CCOC(=O)CC1C(=O)NCCN1c1nc2c(C)cccn2c(=O)c1/C=C1\\SC(=S)N(C(C)CC)C1=O", "note": "(stereo unspecified)", "inhibition": "14% (inactive)"}, {"smiles": "O=C(c1ccc(F)cc1)n1c(=S)nc2ccccn21", "inhibition": "0.92% (inactive)"}, {"smiles": "CN(C)C(=O)c1coc2nc3ccccc3nc12", "inhibition": "7.55% (inactive)"}, {"smiles": "O=c1[nH]c(CSc2ccccc2)nc2c1oc1ccccc12", "inhibition": "7.45% (inactive)"}, {"smiles": "S=c1[nH]nc(-c2cc(-c3ccccc3)n[nH]2)n1/N=C/c1c2ccccc2cc2ccccc12", "inhibition": "8.1% (inactive)"}, {"smiles": "CCNc1nc(Oc2ccc(C(=O)OC)cc2)nc(N2CCOCC2)n1", "inhibition": "9.71% (inactive)"}, {"smiles": "Cc1nc(=O)c(-c2ccccc2)c(C)n1-c1ccc(Br)cc1", "inhibition": "7.02% (inactive)"}, {"smiles": "O=C(NN1C(=O)C2CCCCC2C1=O)c1ccco1", "note": "(stereo unspecified)", "inhibition": "5.14% (inactive)"}, {"smiles": "Cn1c(S(=O)(=O)O)nc2ccccc21", "inhibition": "-0.32% (inactive)"}, {"smiles": "CC1=NNC(=O)C1CC(=O)N/N=C/c1ccncc1", "note": "(stereo unspecified)", "inhibition": "2.75% (inactive)"}, {"smiles": "C/C=N/N(c1ccccc1)c1ccccc1", "inhibition": "4.81% (inactive)"}, {"smiles": "CCC/C(C)=N\\Nc1nc2c(c(=O)n(C)c(=O)n2C)n1C", "inhibition": "5.02% (inactive)"}, {"smiles": "COc1ccc(CN(Cc2ccc(OC)cc2)C(=O)c2cccs2)cc1", "inhibition": "45.5% (active)"}, {"smiles": "CCOC(=O)c1c(NC(=S)NC(=O)c2ccco2)sc2c1CCCC2", "inhibition": "23.9% (inactive)"}, {"smiles": "Cc1ccc(Nc2nc(N)nc(CSc3nnc(C)s3)n2)cc1", "inhibition": "4.96% (inactive)"}, {"smiles": "CCCC[C@@H]1CN=C(N)N1CCc1cc(C(F)(F)F)cc(C(F)(F)F)c1", "inhibition": "2.17% (inactive)"}, {"smiles": "Cc1ccccc1NC(=O)Nc1ccccc1N1CCCCC1", "inhibition": "5.71% (inactive)"}, {"smiles": "C[C@H](NC(=O)c1nc[nH]c1C(=O)N[C@@H](C)C(=O)OC(C)(C)C)C(=O)OC(C)(C)C", "inhibition": "12.4% (inactive)"}, {"smiles": "CCOc1cc(CO)ccc1OCC(=O)N1CCCCC1", "inhibition": "52.6% (active)"}, {"smiles": "CCOc1ccc(C2c3[nH]c4ccccc4c3CCN2Cc2cccn2-c2ncccn2)cc1", "note": "(stereo unspecified)", "inhibition": "4.53% (inactive)"}, {"smiles": "COc1ccc(CN(C(=O)c2cccs2)c2nccs2)cc1OC", "inhibition": "14.5% (inactive)"}, {"smiles": "CSc1nnc(SCc2nc3sc(C(=O)O)c(C)c3c(=O)[nH]2)s1", "inhibition": "10.1% (inactive)"}, {"smiles": "C=C(C)C(=O)Nc1cccc(C2=NOC3(C2)C[C@H](C(N)=O)N(C(=O)C(c2ccccc2)c2ccccc2)C3)c1", "note": "(stereo partly specified)", "inhibition": "0.36% (inactive)"}, {"smiles": "COc1ccc(CCNC(=O)CCn2c(=O)c3ccccc3n(CC(=O)NCC3CCCO3)c2=O)cc1OC", "note": "(stereo unspecified)", "inhibition": "40% (active)"}, {"smiles": "Cc1cc(N)n(-c2ccc(S(=O)(=O)N3CCCC3)cc2[N+](=O)[O-])n1", "inhibition": "3.82% (inactive)"}, {"smiles": "COCCN(C(=S)Nc1cccc(Cl)c1C)C(C)c1ccco1", "note": "(stereo unspecified)", "inhibition": "6.59% (inactive)"}, {"smiles": "COc1c(O)cc2oc(-c3ccc(O)c(O)c3)cc(=O)c2c1O", "inhibition": "2.88% (inactive)"}, {"smiles": "CCOC(=O)C(=CNNc1ccsc1C(=O)OC)C(=O)OCC", "inhibition": "8.52% (inactive)"}, {"smiles": "O=C(CN1C(=O)NC2(CCCCCC2)C1=O)NC1CC1", "inhibition": "0.9% (inactive)"}, {"smiles": "COc1cccc(NC(=O)CS(=O)(=O)c2cn(CC(=O)N3CCOCC3)c3ccccc23)c1", "inhibition": "2.47% (inactive)"}, {"smiles": "O=C(NCc1ccc2c(c1)OCO2)c1sccc1Br", "inhibition": "8.69% (inactive)"}, {"smiles": "Cc1nc(Cl)c(C#N)c2c1CCCC2", "inhibition": "2.37% (inactive)"}, {"smiles": "Cc1ccc2c(c1)nnc1nnc(SCC(=O)O)n12", "inhibition": "5.33% (inactive)"}, {"smiles": "NC(=O)CC(NC(=O)Cc1cccc2ccccc12)c1ccc(NCc2cc(F)ccc2F)c([N+](=O)[O-])c1", "note": "(stereo unspecified)", "inhibition": "3.78% (inactive)"}, {"smiles": "O=C(NNS(=O)(=O)c1ccccc1C(F)(F)F)c1cc2ncc(C(F)(F)F)cc2s1", "inhibition": "9.81% (inactive)"}, {"smiles": "O=C(O)CCn1c(O)c(C=C2N=c3ccccc3=N2)sc1=S", "inhibition": "12.8% (inactive)"}, {"smiles": "CN(C)/C=C1/C(=O)Nc2ccccc21", "inhibition": "8.66% (inactive)"}, {"smiles": "O=c1c2ccccc2cnn1Cc1n[nH]c(=S)n1-c1ccccc1F", "inhibition": "4.28% (inactive)"}, {"smiles": "O=[N+]([O-])c1ccc2nc(-c3ccccn3)[nH]c2c1", "inhibition": "5.76% (inactive)"}, {"smiles": "CCc1nnc(NC(=O)CCN(c2ccc(C)cc2)S(=O)(=O)c2ccccc2)s1", "inhibition": "49.2% (active)"}, {"smiles": "O=[N+]([O-])c1cc(Cl)cc(/C=N/NC(=S)Nc2cc(S(=O)(=O)N3CCOCC3)ccc2Cl)c1O", "inhibition": "6.23% (inactive)"}, {"smiles": "COc1ccc2oc(N)c(C=O)c(=O)c2c1", "inhibition": "8.71% (inactive)"}]}]}
